PubChem BioAssay AID1159580 (chemical genetic matrix, 2015)
Several values for one entry are separate records, joined by “and”; a condition that tells them apart may be missing. Identical values can stand only once. Hit rate of the full screen: of about 5,500 compounds, about 2,000 (36%) were called active. About 18% were inconclusive and are not listed. No stated cut-off is given here; in the data, active means normalized growth mostly below about 0.91 (no sharp cut-off); inconclusive means no clear call, values can overlap the other calls; inactive means mostly above about 0.92. The list shows a part of the results.

Assay: chemical genetic growth profiling, strain panel (AID 1159580);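 further: tested at 20 µM; growth read once vehicle control cultures reached saturation at 30 °C; 1 = growth at the plate median or of vehicle wells; lower values mean less growth of the strain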
Details: S. cerevisiae deletion strains, growth OD

Measured: normalized growth

COc1cc(C)c2c(c1C=O)Oc1c(c(C)c(O)c3c1C(O)OC3=O)OC2=O (stereo not drawn)
inactive: locus YAL013W, strain DEP1, hits give low values 1 | locus YAL021C, strain ccr4, hits give low values 1.01 | locus YAL026C, strain drs2, hits give low values 1.02 | locus YAL030W, strain snc1, hits give low values 1.02 | locus YBL061C, strain skt5, hits give low values 1.02 | locus YBR009C, strain hhf1, hits give low values 1.03 | locus YBR021W, strain FUR4, hits give low values 1.01 | locus YBR023C, strain chs3, hits give low values 1.05 | locus YBR171W, strain sec66, hits give low values 1.02 | locus YBR229C, strain ROT2, hits give low values 0.949 | locus YBR231C, strain swc5, hits give low values 1.01 | locus YBR279W, strain paf1, hits give low values 1.01 | locus YCL011C, strain gbp2, hits give low values 1.03 | locus YCL016C, strain dcc1, hits give low values 1.03 | locus YCL029C, strain bik1, hits give low values 0.984 | locus YCL061C, strain MRC1, hits give low values 1.02 | locus YCL069W, strain vba3, hits give low values 1.01 | locus YCR088W, strain abp1, hits give low values 1.01 | locus YDL005C, strain med2, hits give low values 0.946 | locus YDL035C, strain GPR1, hits give low values 0.965 | locus YDL040C, strain nat1, hits give low values 1.01 | locus YDL074C, strain BRE1, hits give low values 0.959 | locus YDL101C, strain DUN1, hits give low values 0.99 | locus YDL185W, strain tfp1, hits give low values 0.972 | locus YDL192W, strain arf1, hits give low values 0.984 | locus YDR001C, strain nth1, hits give low values 1.01 | locus YDR069C, strain doa4, hits give low values 1 | locus YDR101C, strain arx1, hits give low values 0.981 | locus YDR137W, strain rgp1, hits give low values 1.06 | locus YDR150W, strain NUM1, hits give low values 0.994 | locus YDR159W, strain sac3, hits give low values 1.02 | locus YDR162C, strain NBP2, hits give low values 0.941 | locus YDR195W, strain ref2 0.924 | locus YDR297W, strain sur2, hits give low values 1.01 | locus YDR318W, strain mcm21, hits give low values 1 | locus YDR334W, strain swr1, hits give low values 1 | locus YDR335W, strain msn5, hits give low values 1.01 | locus YDR388W, hits give low values 0.997 | locus YDR392W, strain spt3, hits give low values 1 | locus YDR502C, strain sam2, hits give low values 1.04 | locus YEL003W, strain gim4, hits give low values 1.02 | locus YEL037C, strain rad23, hits give low values 1.02 | locus YEL061C, strain CIN8 (second series), hits give low values 1 | locus YEL061C, strain CIN8, hits give low values 0.974 | locus YER015W, strain faa2, hits give low values 1.01 | locus YER016W, strain bim1, hits give low values 1.02 | locus YER110C, hits give low values 0.981 | locus YER111C, strain swi4, hits give low values 1.01 | locus YER155C, strain BEM2 (second series), hits give low values 1.02 | locus YER155C, strain BEM2, hits give low values 0.995 | locus YER167W, strain BCK2, hits give low values 0.986 | locus YFR010W, strain ubp6, hits give low values 1.02 | locus YGL078C, strain dbp3, hits give low values 1.02 | locus YGL086W, strain mad1, hits give low values 1.01 | locus YGL167C, strain pmr1, hits give low values 1.01 | locus YGL173C, strain kem1, hits give low values 1.03 | locus YGL227W, strain vid30, hits give low values 1.02 | locus YGL240W, strain doc1, hits give low values 1.08 | locus YGL248W, strain PDE1, hits give low values 1.02 | locus YGL253W, strain hxk2, hits give low values 1.02 | locus YGR135W, strain pre9, hits give low values 1.06 | locus YGR252W, strain gcn5, hits give low values 1.05 | locus YHR013C, strain ard1, hits give low values 1.05 | locus YHR027C, strain rpn1, hits give low values 1.01 | locus YHR030C, strain SLT2, hits give low values 0.992 and 0.99 | locus YHR079C, strain IRE1 (second series), hits give low values 0.991 | locus YHR079C, strain IRE1, hits give low values 0.994 | locus YHR094C, strain hxt1, hits give low values 0.982 | locus YHR129C, strain ARP1, hits give low values 0.984 | locus YHR142W, strain chs7, hits give low values 1.05 | locus YHR200W, strain rpn10, hits give low values 0.999 | locus YIL066C, strain RNR3, hits give low values 0.97 | locus YIL073C, strain SPO22, hits give low values 1.06 | locus YIL125W, strain kgd1, hits give low values 0.984 | locus YIR030C, strain dcg1, hits give low values 0.982 | locus YJL092W, strain hpr5, hits give low values 1.01 | locus YJL095W, strain BCK1 (second series), hits give low values 1.02 | locus YJL095W, strain BCK1, hits give low values 1.08 and 0.976 | locus YJL115W, strain asf1, hits give low values 1 | locus YJL129C, strain trk1, hits give low values 1.03 | locus YJL134W, strain LCB3, hits give low values 0.986 | locus YJL154C, strain vps35, hits give low values 1.02 | locus YJL164C, strain tpk1, hits give low values 1.03 | locus YJL166W, strain qcr8, hits give low values 1.03 | locus YJL168C, strain set2, hits give low values 0.993 | locus YJL187C, strain SWE1 (second series), hits give low values 0.988 | locus YJL187C, strain SWE1, hits give low values 1.02 | locus YJR066W, strain TOR1, hits give low values 0.919 | locus YKL009W, strain mrt4, hits give low values 0.948 | locus YKL068W, hits give low values 0.983 | locus YKL085W, strain MDH1 (second series), hits give low values 0.968 | locus YKL085W, strain MDH1, hits give low values 0.968 | locus YKL160W, strain elf1, hits give low values 1.03 | locus YKL190W, strain CNB1, hits give low values 0.989 | locus YKR001C, strain vps1, hits give low values 0.991 | locus YKR026C, strain gcn3, hits give low values 1.01 | locus YKR091W, strain srl3, hits give low values 1.01 | locus YLL001W, strain dnm1, hits give low values 1.01 | locus YLL026W, hits give low values 1.02 | locus YLL041C, strain sdh2, hits give low values 1.01 | locus YLR027C, strain aat2, hits give low values 1 | locus YLR039C, strain RIC1, hits give low values 1.01 | locus YLR058C, strain SHM2, hits give low values 0.966 | locus YLR102C, strain apc9, hits give low values 0.986 | locus YLR113W, strain HOG1, hits give low values 0.956 | locus YLR221C, strain rsa3, hits give low values 1.03 | locus YLR258W, strain gsy2, hits give low values 1.03 | locus YLR262C, strain YPT6 (second series), hits give low values 1.06 | locus YLR268W, strain sec22, hits give low values 0.975 | locus YLR320W, strain mms22, hits give low values 1.06 | locus YLR330W, strain CHS5, hits give low values 0.983 | locus YLR342W, strain FKS1 (second series), hits give low values 0.99 | locus YLR342W, strain FKS1, hits give low values 1.03 | locus YLR357W, strain rsc2, hits give low values 0.997 | locus YLR370C, strain arc18, hits give low values 1.02 | locus YLR371W, strain rom2, hits give low values 0.972 | locus YLR384C, strain iki3, hits give low values 1.01 | locus YLR418C, strain cdc73, hits give low values 1.05 | locus YML016C, strain PPZ1, hits give low values 0.985 | locus YML032C, strain rad52, hits give low values 0.985 | locus YML120C, strain ndi1, hits give low values 1.02 | locus YML124C, strain tub3, hits give low values 0.996 | locus YMR058W, strain fet3, hits give low values 0.996 | locus YMR078C, strain ctf18, hits give low values 0.995 | locus YMR125W, strain sto1, hits give low values 0.999 | locus YMR129W, hits give low values 1.01 | locus YMR205C, strain PFK2, hits give low values 1.03 | locus YMR223W, strain ubp8, hits give low values 1 | locus YMR231W, strain pep5, hits give low values 1.02 | locus YMR307W, strain GAS1, hits give low values 0.922 | locus YNL067W, strain RPL9B, hits give low values 1 | locus YNL071W, strain lat1, hits give low values 1.02 | locus YNL128W, strain TEP1, hits give low values 0.918 | locus YNL183C, strain NPR1, hits give low values 0.935 | locus YNL209W, strain ssb2, hits give low values 1 | locus YNL233W, strain BNI4, hits give low values 1.02 | locus YNL248C, strain rpa49, hits give low values 1.05 | locus YNL250W, strain rad50, hits give low values 0.984 | locus YNL271C, strain bni1, hits give low values 0.989 | locus YNL298W, strain CLA4, hits give low values 0.987 | locus YNL307C, strain MCK1, hits give low values 1 | locus YNL322C, strain KRE1 (second series), hits give low values 1.01 | locus YNR049C, strain mso1, hits give low values 1.02 | locus YNR052C, strain pop2, hits give low values 1.02 | locus YOL012C, strain htz1 0.777 | locus YOL147C, strain pex11, hits give low values 0.991 | locus YOR001W, strain rrp6, hits give low values 1.03 | locus YOR061W, strain CKA2, hits give low values 0.952 | locus YOR069W, strain VPS5, hits give low values 0.992 | locus YOR070C, strain gyp1, hits give low values 1.01 | locus YOR080W, strain dia2, hits give low values 1.02 | locus YOR083W, strain WHI5, hits give low values 1.03 | locus YOR106W, strain vam3, hits give low values 1.03 | locus YOR136W, strain idh2, hits give low values 0.987 | locus YOR144C, strain elg1, hits give low values 0.99 | locus YOR184W, strain ser1, hits give low values 0.959 | locus YOR231W, strain MKK1, hits give low values 0.975 | locus YOR265W, strain rbl2, hits give low values 1.01 | locus YOR270C, strain vph1, hits give low values 1.15 | locus YOR290C, strain snf2, hits give low values 1.01 | locus YOR316C, strain cot1, hits give low values 1 | locus YPL051W, strain arl3, hits give low values 1.04 | locus YPL055C, strain LGE1, hits give low values 0.899 | locus YPL078C, strain atp4, hits give low values 1.03 | locus YPL106C, strain sse1, hits give low values 1.02 | locus YPL240C, strain hsp82, hits give low values 1.01 | locus YPL241C, strain CIN2, hits give low values 0.995 | locus YPL256C, strain CLN2, hits give low values 0.974 | locus YPR119W, strain clb2, hits give low values 1 | locus YPR141C, strain kar3, hits give low values 0.979 | locus YPR163C, strain tif3, hits give low values 1 | locus YPR167C, strain met16, hits give low values 1.02 | strain wtn01, hits give low values 0.976
